The list is not random: actives were taken first. Their share in the collection is about 2.4%.
SmPrx2 inh – blocks S. mansoni peroxiredoxin 2 enzymatic activity; S. mansoni Prx2 activity coupled to TGR/GSH (TGR is thioredoxin glutathione reductase), NADPH fluorescence loss, qHTS; Potency, µM; hit rate 0.07% among 65,000
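Prx2 activity was followed as the loss of NADPH fluorescence (ex 365/em 450 nm), read every 30 sec for 8 min after H2O2 start. The enzyme mix (50 nM Prx2, 25 nM TGR, GSH, NADPH; pH 7.4 phosphate buffer) was incubated with compound for 15 min at room temperature first.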
AmpC inh det – AmpC beta-lactamase inhibition, detergent assay. P00811. purified AmpC, nitrocefin hydrolysis with detergent. Potency, µM (doses to about 28.7 µM), without a hit: at the highest dose activity change, negative = inhibition. hit rate 0.09% among 71,000. AID 584; active means well fitted curve in the direction sought with a large enough effect; inconclusive means small, poorly fitted or top-dose-only effect; further: on the % scale 0 is the no-effect control and ±100 the full control effect
Target sequence (P00811 whole entry, looked up): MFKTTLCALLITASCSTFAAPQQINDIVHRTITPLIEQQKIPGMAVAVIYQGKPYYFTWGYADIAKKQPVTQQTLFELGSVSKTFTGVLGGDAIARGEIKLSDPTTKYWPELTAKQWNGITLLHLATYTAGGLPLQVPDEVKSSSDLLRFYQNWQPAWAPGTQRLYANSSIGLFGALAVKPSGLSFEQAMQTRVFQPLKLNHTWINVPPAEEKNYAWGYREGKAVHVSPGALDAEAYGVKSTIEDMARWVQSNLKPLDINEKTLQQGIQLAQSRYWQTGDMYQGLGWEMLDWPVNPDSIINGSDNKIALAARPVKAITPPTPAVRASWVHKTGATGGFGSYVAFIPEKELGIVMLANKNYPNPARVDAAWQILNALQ
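E. coli AmpC (5.3 nM) in 20 mM phosphate pH 7.0 with 0.01% Triton X-100, preincubated 15 min RT with compound; nitrocefin (2 uL of 800 uM stock) hydrolysis followed by 480 nm absorbance every 20 s over 4 min.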
Anthrax LT inh – inhibitors of anthrax lethal toxin internalization; Cells, anthrax lethal toxin internalization, FRET ratio (460/530); Potency, µM (doses to about 40 µM), for inactives: at the highest dose activity change, negative = inhibition, most hits filed as inhibitors; hit rate 0.67% among 70,000; AID 912; further: on the % scale 0 is the no-effect control and ±100 the full control effect; nearly all actives have a fitted effect of over 50% in size
AmpC inh no det – inhibitors of E. coli AmpC beta-lactamase without detergent | P00811 | AmpC nitrocefin hydrolysis, absorbance 480 nm, no detergent | hit rate 1.8% among 71,000 | Potency, µM (series often up to 28.7 µM), without a hit: at the top dose activity change, negative = inhibition | AID 585; further: % of control where 0% means no effect
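AmpC, 20 mM phosphate pH 7.0; 15 min cpd preinc, RT; start with nitrocefin (800 uM stock); A480 kinetic read, 20 s intervals, 4 min. No-enzyme wells = negative control.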
Active calls of the source: *; [ ] = another dose, or the depositor's remark. Unless noted, the call rests on the fitted dose curve. Potency means the concentration at half of the fitted maximal effect.

Results for CC1(NC[C@@H](O)COc2cccc3[nH]ccc23)CCC(C(C)(C)NC(=O)CBr)CC1 (stereo partly drawn) ?
SmPrx2 inh: >57; AmpC inh det: -1.6%; Anthrax LT inh: 2.9%; AmpC inh no det: -0.9%

How did N#C/C(=C\c1ccc(O)c(O)c1)C(=O)Nc1ccccc1 do in these assays?
SmPrx2 inh: >57; AmpC inh det: -4.8%; Anthrax LT inh: 25.1µM*; AmpC inh no det: inconclusive

What do the screens show for `Oc1c(Cl)c(Cl)c(Cl)c(Cl)c1Cl`?
AmpC inh det: 7.1%; Anthrax LT inh: 20µM*; AmpC inh no det: 1.4%

What do the screens show for `O=[N+]([O-])c1ccc(NN=C2c3ccccc3Cc3ccccc32)c([N+](=O)[O-])c1`?
SmPrx2 inh: >57; AmpC inh det: -2.9%[5.75 µM]; Anthrax LT inh: -19.7%[8 µM]; AmpC inh no det: -3.9%[5.75 µM]

What do the screens show for `O=C(/C=C/c1c(C(=O)O)[nH]c2cc(Cl)cc(Cl)c12)Nc1ccccc1`?
Anthrax LT inh: 8.0%

Results for C=CCN1CC[C@]23c4c5ccc(O)c4O[C@@H]2C(=O)CC[C@@]3(O)[C@H]1C5 ?
SmPrx2 inh: >57; AmpC inh det: -1.5%; Anthrax LT inh: 4.2%; AmpC inh no det: 5.7%

What do the screens show for `CCCOc1nc2c(c(=O)n(C)c(=O)n2C)n1CCC`?
SmPrx2 inh: >57; AmpC inh det: 22.5%; Anthrax LT inh: -3.1%; AmpC inh no det: 11.2%

What do the screens show for `Cc1cc(=O)oc2cc(NC(=O)C3COc4ccccc4O3)ccc12` (stereo not drawn)?
SmPrx2 inh: >57; AmpC inh det: -3.8%; Anthrax LT inh: inconclusive; AmpC inh no det: 10µM*

Results for CC(C)C(=O)CP(=O)(O)O ?
SmPrx2 inh: >57; AmpC inh det: -4.0%[5.75 µM]; Anthrax LT inh: 3.1%[8 µM]; AmpC inh no det: -3.7%[5.75 µM]

What do the screens show for `O=C(CSc1nnc(CNc2ccccc2)o1)N1CCc2ccccc21`?
SmPrx2 inh: >57; AmpC inh det: -0.4%; Anthrax LT inh: 0.9%; AmpC inh no det: 15.8µM*[single pt active]

How did COc1cc2c(=O)n(Cc3ccco3)c(=O)n(CC(=O)c3cccc(Br)c3)c2cc1OC do in these assays?
SmPrx2 inh: >57; AmpC inh det: inconclusive; Anthrax LT inh: -3.7%; AmpC inh no det: 6.31µM*

Results for COc1cccc(Nc2ncc3nc(-c4ccccc4)c(=O)n(Cc4cccs4)c3n2)c1 ?
SmPrx2 inh: >57; AmpC inh det: -1.4%; Anthrax LT inh: inconclusive; AmpC inh no det: -10.4%

How did N[C@H](C(=O)N[C@@H]1C(=O)N2C(C(=O)O)=C(Cl)CS[C@@H]12)c1ccccc1 do in these assays?
SmPrx2 inh: >57; AmpC inh det: -5.7%[12.8 µM]; Anthrax LT inh: 8.3%[3.58 µM]; AmpC inh no det: -10.6%[12.8 µM]

How did CC1CCCCN1CCNC(=O)CC1Oc2ccccc2NC1=O (stereo not drawn) do in these assays?
SmPrx2 inh: >57; AmpC inh det: 12.9%; Anthrax LT inh: inconclusive; AmpC inh no det: 2.51µM*[single pt active]

Results for CCC/C=C(\CCC)C(NC(=O)c1ccc(C(F)(F)F)cc1)c1ccccc1 (stereo not drawn) ?
SmPrx2 inh: >57; AmpC inh det: 3.0%; Anthrax LT inh: -16.9%; AmpC inh no det: 20µM*[single pt active]

How did CCOC(=O)c1c(NC(=O)c2noc3c2CCCC3)sc2c1CCCC2 do in these assays?
SmPrx2 inh: >57; AmpC inh det: -1.5%; Anthrax LT inh: -6.7%; AmpC inh no det: 5.1%

What do the screens show for `COC(=O)C1=C(C)NC(C)=C(C(=O)OCCN(C)Cc2ccccc2)[C@@H]1c1cccc([N+](=O)[O-])c1`?
SmPrx2 inh: >57; AmpC inh det: -1.4%; Anthrax LT inh: inconclusive; AmpC inh no det: 66.6%

Results for Cc1ccc(NC(=O)NCCCN2CCOCC2)cc1 ?
SmPrx2 inh: >57; AmpC inh det: -4.9%; Anthrax LT inh: -3.9%; AmpC inh no det: -3.5%

How did Nc1ncn([C@@H]2O[C@@H](CO)[C@@H](O)[C@H]2O)c(=O)n1 do in these assays?
SmPrx2 inh: >57; AmpC inh det: -2.7%; Anthrax LT inh: -20.8%; AmpC inh no det: 1.2%

What do the screens show for `COc1ccccc1-c1cc(N)n(S(=O)(=O)c2ccc(F)c(C)c2)n1`?
SmPrx2 inh: >57; AmpC inh det: 8.2%; Anthrax LT inh: inconclusive; AmpC inh no det: 20µM*[single pt active]

What do the screens show for `Oc1c(Cl)ccc(Cl)c1Cl`?
AmpC inh det: 7.2%; Anthrax LT inh: 0.4%; AmpC inh no det: -6.0%

How did COC(=O)CN(c1ccc(C(C)C)cc1)S(=O)(=O)c1c(C)[nH]c(=O)[nH]c1=O do in these assays?
SmPrx2 inh: >57; AmpC inh det: 13.8%; Anthrax LT inh: -12.1%; AmpC inh no det: 3.98µM*[single pt active]

Screening results from PubChem.
